A short description of experiment [1]: HepG2 liver cancer cell viability effects, profiling panel, resazurin fluorescence, 24 h, PK04 Diversity Set (AID 1172). As to conditions: higher = more signal.
Experiment [2] can be described thus: basal S. cerevisiae growth modulation, no modifier, primary screen, OD600, strain BY4716, 24 h, basal condition (AID 1173). Particulars: OD600, 24 h, higher = more signal, called active from +8 up or from −8 down.
Experiment [3] in a line: MM1S myeloma cell viability, profiling panel, resazurin fluorescence, basal, 24 h, PK04 Diversity Set (AID 1174). As to conditions: higher = more signal, called active from +8 up or from −8 down.
In experiment [4] the target is Dihydroorotate dehydrogenase (quinone), mitochondrial (Plasmodium falciparum (isolate 3D7)) (UniProt Q08210). Kind of experiment: PfDHODH enzyme inhibitors, primary screen, biochemical, C-terminal His tag, absorbance 600 nm (AID 1175).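 Further: recombinant parasite enzyme with a five histidine tag at its C terminus.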 Particulars: DCIP absorbance 600 nm, higher = more signal, called active from +8 up or from −8 down.
Sequence of Dihydroorotate dehydrogenase (quinone), mitochondrial (Plasmodium falciparum (isolate 3D7)) (Q08210 whole entry, looked up): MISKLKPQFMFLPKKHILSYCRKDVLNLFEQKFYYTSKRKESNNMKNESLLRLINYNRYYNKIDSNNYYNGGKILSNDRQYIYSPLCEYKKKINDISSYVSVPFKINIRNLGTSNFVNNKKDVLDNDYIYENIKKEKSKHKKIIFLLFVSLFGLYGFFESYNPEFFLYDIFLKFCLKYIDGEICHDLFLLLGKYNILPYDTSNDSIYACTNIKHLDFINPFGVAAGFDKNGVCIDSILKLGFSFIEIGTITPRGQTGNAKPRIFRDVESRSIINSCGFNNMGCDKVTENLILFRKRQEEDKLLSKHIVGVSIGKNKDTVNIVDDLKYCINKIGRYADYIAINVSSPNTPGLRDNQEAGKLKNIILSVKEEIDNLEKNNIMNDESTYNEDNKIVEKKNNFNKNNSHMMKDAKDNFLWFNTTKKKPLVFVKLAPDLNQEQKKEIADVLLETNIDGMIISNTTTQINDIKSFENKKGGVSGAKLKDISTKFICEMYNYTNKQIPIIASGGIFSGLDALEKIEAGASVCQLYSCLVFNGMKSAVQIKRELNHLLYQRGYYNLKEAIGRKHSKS
A short description of experiment [5]: P. aeruginosa biofilm formation inhibitors, primary screen, strain PAO1, LB-PBS medium, absorbance 600 nm (AID 1176). As to conditions: P. aeruginosa PAO1 growth/biofilm, A600, 12 h; higher = more signal.
The nature of experiment [6]: S. cerevisiae RM11-1a growth modifiers, primary screen, strain RM11-1a, OD600, basal, 24 h (AID 1177).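 Further: cultures grown under basal conditions with no added stressor.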 Particulars: OD600, 24 h, higher = more signal, called active from +8 up or from −8 down.
Experiment [7] is described as follows: E. coli acrAB mutant growth effects, primary screen, E. coli filamentation inducers, strain DRC39, OD650, 24 h (AID 1178).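 Further: growth measured as culture turbidity by optical density at 650 nm.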 As to conditions: higher = more signal, called active from +8 up or from −8 down.
Experiment [8] can be described thus: E. coli acrAB mutant growth effects, primary screen, E. coli filamentation inducers, strain DRC39, OD650, 48 h (AID 1179).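 Further: screen aims at cell division blockers that make cells filament.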 Particulars: E. coli DRC39 delta-acrAB growth, higher = more signal, called active from +8 up or from −8 down.
Experiment [9] can be described thus: RPMI8226 myeloma cell viability, profiling panel, resazurin fluorescence, basal, 24 h, PK04 Diversity Set (AID 1180).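 Further: RPMI8826 multiple myeloma cell line at 5000 cells per well.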 Particulars: higher = more signal.
The target in experiment [10] is E3 ubiquitin-protein ligase XIAP (Homo sapiens) (UniProt P98170). Kind of experiment: XIAP binders, primary screen, biophysical, small-molecule microarray, fluorescence 635 nm (AID 1181).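 Further: score merges 667 nm emission and signal to noise over triplicate slides.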 Particulars: small-molecule microarray binding, higher = more signal.
Sequence of E3 ubiquitin-protein ligase XIAP (Homo sapiens) (P98170 whole entry, looked up): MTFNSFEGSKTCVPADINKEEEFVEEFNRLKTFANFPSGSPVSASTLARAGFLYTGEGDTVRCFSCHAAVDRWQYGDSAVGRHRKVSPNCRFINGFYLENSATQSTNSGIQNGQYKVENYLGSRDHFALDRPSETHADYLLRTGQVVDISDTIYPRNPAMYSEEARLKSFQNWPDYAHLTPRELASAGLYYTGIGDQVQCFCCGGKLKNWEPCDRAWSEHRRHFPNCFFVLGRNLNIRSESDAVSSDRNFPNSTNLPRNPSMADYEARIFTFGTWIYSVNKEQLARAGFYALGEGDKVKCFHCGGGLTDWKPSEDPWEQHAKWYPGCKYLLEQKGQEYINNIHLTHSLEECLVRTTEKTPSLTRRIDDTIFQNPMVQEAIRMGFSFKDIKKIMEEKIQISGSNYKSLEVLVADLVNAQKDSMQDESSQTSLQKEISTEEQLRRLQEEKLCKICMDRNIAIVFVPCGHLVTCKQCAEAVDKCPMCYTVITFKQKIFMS
The subject of experiment [11] is XIP peptide (Xip251-270) binding. The experiment can be described thus: small-molecule binders of XIP peptide, primary screen, biochemical, small-molecule microarray, fluorescence 635/667 nm, 0.1 µg/mL protein (AID 1182). Particulars: fluorescent protein binding, 635 nm, higher = more signal, called active from +8 up or from −8 down.
The test system of experiment [12] is XIP peptide (Xip251-270). Kind of experiment: small-molecule binders of XIP peptide, primary screen, biochemical, small-molecule microarray, fluorescence 635/667 nm, 0.5 µg/mL protein (AID 1183). As to conditions: small-molecule microarray binding, fluorescence 635 nm; higher = more signal.
The nature of experiment [13]: Plasmodium falciparum growth inhibition, primary screen, strain 3D7, DAPI fluorescence, 100 nL (AID 1184).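 Further: parasites grown inside human red blood cells in medium with human serum.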 Particulars: P. falciparum 3D7 growth, 3 d, higher = more signal.
For experiment [14], the target named is Homeobox protein Hox-A13 (Mus musculus) (UniProt Q62424). Kind of experiment: inhibitors of HoxA13-DNA binding, primary screen, biochemical, fluorescence polarization, labeled oligonucleotide (AID 1185). As to conditions: 15 min, higher = more signal, called active from +8 up or from −8 down.
Sequence of Homeobox protein Hox-A13 (Mus musculus) (Q62424 whole entry, looked up): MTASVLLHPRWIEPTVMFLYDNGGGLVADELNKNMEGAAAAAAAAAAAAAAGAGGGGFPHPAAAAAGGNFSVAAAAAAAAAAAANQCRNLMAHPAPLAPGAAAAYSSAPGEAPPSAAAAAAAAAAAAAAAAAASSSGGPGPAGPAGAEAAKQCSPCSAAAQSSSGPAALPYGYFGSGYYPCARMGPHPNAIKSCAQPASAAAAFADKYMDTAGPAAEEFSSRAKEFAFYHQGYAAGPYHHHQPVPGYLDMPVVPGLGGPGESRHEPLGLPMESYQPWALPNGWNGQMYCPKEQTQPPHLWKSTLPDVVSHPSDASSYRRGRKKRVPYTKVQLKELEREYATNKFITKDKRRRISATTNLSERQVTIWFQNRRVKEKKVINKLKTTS
Experiment [15] can be described thus: inhibitors of hydroxyurea-induced Chk1 phosphorylation, primary screen, imaging, HeLa, phospho-Chk1 antibody, percent positive cells (AID 1186). Particulars: hydroxyurea-induced phospho-Chk1 immunofluorescence imaging, higher = more signal.
A short description of experiment [16]: inhibitors of hydroxyurea-induced Chk1 phosphorylation, primary screen, imaging, HeLa, phospho-Chk1 nuclear intensity (AID 1187). Particulars: hydroxyurea-induced phospho-Chk1 immunofluorescence imaging, higher = more signal.

Active and inactive are the calls of the source. Unless noted, how the calls were made is not given here.

Regarding `CC(C)(C)OC(=O)CC[C@@]1(C(=O)N2CCCCC2)N=C(c2ccc(OCCCO)cc2)O[C@@H]1c1ccccc1CN=[N+]=[N-]`, the z-score was 0.613 in experiment [1]; 0.0243 (inactive) in [2]; 0.053 (inactive) in experiment [3]; -0.223 (inactive) in experiment [5]; 0.978 (inactive) in experiment [6]; -0.366 (inactive) in [7]. Further, the z-score is 0.831 (inactive) in [8]; 0.0127 in experiment [9]; -2.24 in [13]; -4.37 (inactive) in experiment [14]; -0.325 (inactive) in experiment [15]; -0.038 (inactive) in [16]. Further, the composite z-score was 0.113 (inactive) in [4], 0.183 in experiment [10], 1.32 (inactive) in experiment [11] and 0.824 in experiment [12].
Take `COC(=O)C(CC#Cc1ccc2c(c1)[C@]1(C(=O)N2)[C@H](c2ccc(O)cc2)N2[C@H](c3ccccc3)[C@H](c3ccccc3)OC(=O)[C@H]2[C@@H]1C(N)=O)C(=O)OC`: the z-score in experiment [1] was 1.09; in [2] it was -0.773 (inactive); in experiment [3], 0.455 (inactive); in experiment [5], 1.28 (inactive); in [6] it was -0.864 (inactive); in experiment [7], 1.68 (inactive). The z-score in experiment [8] was 2.08 (inactive); in [9], 1.1; in experiment [13], 0.38; in experiment [14], 0.452 (inactive); in [15], -0.174 (inactive); in experiment [16], -0.279 (inactive). Further, the composite z-score was 0.133 (inactive) in [4], 0.153 in experiment [10], -0.609 (inactive) in experiment [11] and -2.27 in experiment [12].
Take `COc1ccc([Si](C)(C)[C@@H]2[C@@H](CCO)O[C@]3(C(=O)N(Cc4cccc(N5C(=O)COc6ccccc65)c4)c4ccccc43)[C@H]2C)cc1`: the z-score in experiment [1] was -2.07; in [2] it was 0.967 (inactive); in experiment [3] it was -3.29 (inactive); in [5], 1.3 (inactive); in [6] it was 4.05 (inactive); in [7] it was 0.775 (inactive). Also, the z-score in experiment [8] is 0.295 (inactive); in [9], -3.26; in [13] it was -2.78; in [14], -1.01 (inactive); in experiment [15] it was -1.02 (inactive); in experiment [16], -1.18 (inactive). The composite z-score is 0.737 (inactive) in experiment [4], 0.0424 in experiment [10], -0.417 (inactive) in [11] and 0.763 in experiment [12].
As to `C=CCC(OC(C)=O)[C@@H]1[C@@H](N(Cc2ccc(-c3ccccc3)cc2)C(=O)Cc2ccc(OC)cc2)c2cc(OCCCO)ccc2N1C(=O)c1ccc(-c2ccccc2)cc1` (some centres undefined), the z-score in experiment [1] is 0.192; in [2] it was -1.13 (inactive); in experiment [3], 0.833 (inactive); in experiment [5] it was -0.24 (inactive); in experiment [6] it was -0.754 (inactive); in [7] it was 1.57 (inactive). Also, the z-score in experiment [8] is 0.807 (inactive); in experiment [9], 0.989; in experiment [13], -2.91; in [14], -1.52 (inactive); in experiment [15] it was -0.244 (inactive); in experiment [16] it was 0.158 (inactive). The composite z-score was -0.0887 (inactive) in [4], 0.233 in experiment [10], -0.0622 (inactive) in experiment [11] and -0.698 in experiment [12].
For the molecule `COCCCNC(=O)[C@]1(CCS(=O)(=O)c2ccccc2)N=C(c2ccc(OCCCO)cc2)O[C@@H]1c1ccccc1`, the z-score was 0.484 in experiment [1]; -0.324 (inactive) in experiment [2]; 0.294 (inactive) in experiment [3]; -0.0304 (inactive) in experiment [5]; -0.588 (inactive) in [6]; 0.604 (inactive) in experiment [7]. Moreover, the z-score was 0.607 (inactive) in experiment [8]; -0.0847 in experiment [9]; -2.13 in experiment [13]; -4.72 (inactive) in [14]; -0.369 (inactive) in experiment [15]; -0.42 (inactive) in experiment [16]. In addition, the composite z-score was 0.888 (inactive) in experiment [4], 0.209 in experiment [10], 1.47 (inactive) in [11] and 0.919 in [12].
Take `Cc1ccc(F)cc1S(=O)(=O)N[C@@H]1CCN(C(=O)c2ccc(OC(C)C)cc2)C1`: the z-score in experiment [1] was 0.157; in experiment [2] it was -2.17 (inactive); in [3], 0.554 (inactive); in [5], -0.165 (inactive); in [6], -0.455 (inactive); in experiment [7] it was 1.16 (inactive). The z-score was 0.427 (inactive) in experiment [8]; 0.339 in experiment [9]; -1.21 in experiment [13]; -5.21 (inactive) in [14]; 0.0079 (inactive) in experiment [15]; -0.303 (inactive) in experiment [16]. The composite z-score in [4] is -0.431 (inactive); in [10], 0.0336; in experiment [11], 0.615 (inactive); in [12], 0.805.
As for `CN(C)CCCC[C@@H]1NC(=O)[C@H]2C[C@@H](C(=O)NCCCCCCNC(=O)CS)[C@@H](c3ccc(O)cc3)N2C1=O`, the z-score is 0.183 in [1]; -0.213 (inactive) in experiment [2]; -0.614 (inactive) in [3]; 0.022 (inactive) in [5]; -0.48 (inactive) in [6]; 0.0961 (inactive) in [7]. Besides, the z-score in [8] is -0.509 (inactive); in experiment [9], -0.892; in experiment [13], 0.323; in [14] it was -2.87 (inactive); in experiment [15], -0.346 (inactive); in [16], 0.128 (inactive). For the same molecule, the composite z-score in [4] is -0.368 (inactive); in [10] it was -0.0749; in experiment [11], 1.44 (inactive); in experiment [12] it was 0.868.
`COc1cc(C(O)C2C=CC3C(=O)NC(=O)C3N2Nc2ccc(Cl)cc2Cl)cc(OC)c1OC` (centres undefined): the z-score in [1] is -0.925; in [2], -12.7 (active); in [3] it was -0.679 (inactive); in experiment [5], 0.683 (inactive); in experiment [6], 0.1 (inactive); in experiment [7] it was -0.305 (inactive). Further, the z-score in experiment [8] is -0.425 (inactive); in experiment [9], -0.933; in experiment [13], -0.395; in experiment [14], -6.07 (inactive); in experiment [15], 0.136 (inactive); in [16], 0.148 (inactive). Moreover, the composite z-score in experiment [4] was 0.0871 (inactive); in [10] it was 0.0454; in experiment [11] it was 0.587 (inactive); in experiment [12], 0.619.
In the case of `COC(=O)[C@@]1(Cc2ccc(OC)cc2)[C@H]2c3cc(C(=O)N4CCCC4)n(Cc4ccc(C)o4)c3C[C@H]2CN1C(=O)c1ccccc1`, the z-score was -6.47 in experiment [1]; -8.36 (active) in [2]; -9.97 (active) in [3]; 0.411 (inactive) in [5]; -1.57 (inactive) in experiment [6]; 0.0254 (inactive) in [7]. Moreover, the z-score in experiment [8] is -0.726 (inactive); in experiment [9], -7.27; in [13] it was -1.77; in experiment [14], -5.91 (inactive); in experiment [15], -0.683 (inactive); in experiment [16], -1.38 (inactive). In addition, the composite z-score in [4] is -1.53 (inactive); in experiment [10] it was 0.402; in experiment [11] it was 0.0373 (inactive); in [12] it was 0.283.

These data come from PubChem BioAssay.
